Values joined by “and” are separate entries in the source; they are usually repeats but may differ in a detail not shown here. Equal values may be shown once. More than one record can exist for a structure, and the calls need not agree. Active and inactive are the calls of the source.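 The calls were made as follows, unless noted: active = thallium flux through the channel raised or lowered by more than 3 SD from vehicle-only wells, actives on both sides; inactive = the rest.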
Tests used:
[1] = test system: Hepatitis C virus NS3 helicase; assay: HCV NS3 helicase inhibitors, primary screen, biochemical, fluorescence polarization, NIH Clinical Collection (AID 743270; call rule not given here); settings: NS3 helicase binding to Cy5-dT15 DNA, stronger effect = higher value, concentration not given here
[2] = biological target: Single-stranded DNA-binding protein (Escherichia coli (strain K12)) (UniProt P0AGE0); assay: E. coli SSB displacement from DNA, counter-screen for HCV NS3 helicase inhibitor project, biochemical, fluorescence polarization, NIH Clinical Collection (AID 743271; in the data active = inhibition above about 28%); settings: stronger effect = higher value, concentration not given here
[3] = fluorescence interference in NS3h assay format, artefact control for HCV NS3 helicase inhibitor project, biochemical, NIH Clinical Collection (AID 743272; call rule not given here;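 also: HCV NS3 helicase with a Cy5 labelled single stranded DNA probe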); settings: fluorescence interference counterscreen, stronger effect = lower value
[4] = stimulators of nuclear beta-catenin in C2C12, primary screen, imaging, WNT3A-conditioned medium, mouse C2C12, NPC library (AID 1117326; in the data active = nuclear beta-catenin stimulation mostly above about 4.2%, no sharp cut-off; inactive = mostly below about 10%); settings: stronger effect = higher value
[5] = stimulators of insulin release from INS-1E, primary screen, cell-based, 5 mM glucose, NPC library (AID 1117329;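 active = compound raises insulin release from rat beta cells at 5 mM glucose, no numeric limit stated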); settings: rat INS-1E insulin secretion, at 10 µM, stronger effect = higher value
[6] = growth inhibition of GSK3B-pretreated HCT116 cells – cell-based, CellTiter-Glo, 0.2 to 20 µM (AID 1117336;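 active = compounds lowering colon cancer cell viability after pretreatment blocking the GSK3B kinase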); settings: HCT116 viability after GSK3B inhibitor, at 20 µM, stronger effect = higher value
[7] = inhibition of endothelial tube formation, primary screen, imaging, VEGF stimulated, CD31 staining, tube area, NPC library (AID 1117340;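 active = compound that reduces growth-factor-driven endothelial tube area in a mixed cell culture, no cutoff stated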); settings: VEGF-stimulated ADSC/ECFC co-culture, at 10 µM, stronger effect = higher value
[8] = glucagon-like peptide 1 release enhancers, primary assay, NCI-H716 cell line, NPC library (AID 1117341;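 active = compound raises GLP1 secretion from the human gut endocrine cells, with no numeric limit stated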); settings: NCI-H716 cells, at 10 µM, stronger effect = higher value
[9] = HCT116 colon cancer cell growth inhibition, primary screen, CellTiter-Glo luminescence, NPC library (AID 1117342;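 active = compounds that lower survival of HCT116 colon cancer cells in the luminescence readout, no numeric limit stated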); settings: at 20 µM (top of the series)
[10] = CellTiter-Glo luminescent readout of SW480 viability loss, NPC library primary (AID 1117343;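 active = compounds that lower viability of the colon cancer cells in the luminescence readout, with no numeric limit stated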); settings: CellTiter-Glo luminescence; at 20 µM (top of the series)
[11] = decreased DLD-1 cellular survival, CellTiter-Glo luminescent readout, NPC compound collection, primary HTS (AID 1117346;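 active = compounds that lower survival of DLD-1 colon cancer cells in the luminescence readout, no cutoff given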); settings: DLD-1 viability, CellTiter-Glo luminescence; at 20 µM (top of the series)
[12] = biological target: 6-phosphogluconate dehydrogenase, decarboxylating (Homo sapiens) (UniProt P52209); assay: 6PGD enzyme inhibitors, primary screen, biochemical, human, recombinant enzyme, NADPH absorbance (AID 1159550;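 active = at least 20% inhibition of 6-phosphogluconate dehydrogenase activity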); settings: recombinant 6PGD, NADPH absorbance 341 nm; at 10 µM; stronger effect = higher value
[13] = differential killing of epithelial or mesenchymal cells, primary screen, imaging, PC-3E GFP, TEM4-18 mCherry, co-culture (AID 1345086;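 active = compounds killing one labelled cell type while sparing the other, by normalised counts and ratio limits, not self-fluorescent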;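 as to all read-outs here: cells exposed to compound for 72 h before imaging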;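 as to red/green cell ratio (normalised): normalised mesenchymal count divided by normalised epithelial count so high means epithelial killing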); settings: imaging cell counts, at 1 µM; for red/green cell ratio (normalised): actives lie on both sides, counts scaled to control wells, 1 = unselective
[14] = survival rescue of mitochondrial mutant cells in low glucose, primary screen, MELAS cybrids, Rieske KO mouse fibroblasts, CellTiter-Glo (AID 1508586;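 active = mean z-score across replicates of 1.96 or higher in either the MELAS or the Rieske mutant cell line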;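 also: z relative to plate mean and SD of compound and empty wells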)
[15] = biological target: NAD(+) hydrolase SARM1 (Homo sapiens) (UniProt Q6SZW1); assay: SARM1 TIR NADase inhibitors, cell lysate, NAD-Glo luminescence (AID 1508614;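 active = compound whose remaining NAD level is above about 45 nM, limit read from the data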;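 also: higher remaining NAD means stronger inhibition of SARM1 NADase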); settings: SAM-TIR HEK293T lysate NADase, at 1 µM, stronger effect = higher value
[16] = biological target: Mitogen-activated protein kinase 7 (Homo sapiens) (UniProt Q13164); assay: ERK5 transactivation activators in reporter cells, primary screen, cell-based, HTS (AID 1508626;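 active = luciferase signal above three times the same-plate solvent-only control wells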;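 also: luciferase driven by Gal4-ERK5 fusion binding five Gal4 sites before minimal TATA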); settings: HeLa Gal4-ERK5 transactivation, 18 h, at 5 µM, stronger effect = higher value
F380Y = assay: modulators of BK channel variants, profiling panel, selectivity assay, cell-based, U2OS BacMam, thallium flux, beta subunits (AID 1259406); settings: at 30 µM;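 also: initial slope of Thallos dye fluorescence rise after thallium is added; log ratio against the mean of 0.3% DMSO vehicle wells on the same plate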
F380Y/beta2Delta = assay: as above; settings: at 30 µM
[17] = biological target: Calcium-activated potassium channel subunit alpha-1 (Homo sapiens) + Leucine-rich repeat-containing protein 26 (Homo sapiens) (UniProt Q12791+Q2I0M4); assay: as above; settings: F380Y/Slo1WT/gamma1, at 30 µM
[18] = sensitizers of A549 cells to miR-34 induction, primary screen, imaging, A549 dox-inducible miR-34, nuclei and caspase counts (AID 1347080;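 active = compounds whose cell count with miR-34 switched on is under 0.7 times the count with it off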); settings: A549 miR-34 inducible, Hoechst nuclei count, 48 h
[19] = measured here: epithelial PC-3E GFP cell survival
[20] = measured here: mesenchymal TEM4-18 mCherry cell survival
[21] = MELAS cybrid survival, CellTiter-Glo 48 h, stronger effect = higher value
[22] = Rieske KO mouse fibroblast survival, CellTiter-Glo 72 h

6-phosphogluconate dehydrogenase, decarboxylating (Homo sapiens), sequence (P52209 whole entry, looked up): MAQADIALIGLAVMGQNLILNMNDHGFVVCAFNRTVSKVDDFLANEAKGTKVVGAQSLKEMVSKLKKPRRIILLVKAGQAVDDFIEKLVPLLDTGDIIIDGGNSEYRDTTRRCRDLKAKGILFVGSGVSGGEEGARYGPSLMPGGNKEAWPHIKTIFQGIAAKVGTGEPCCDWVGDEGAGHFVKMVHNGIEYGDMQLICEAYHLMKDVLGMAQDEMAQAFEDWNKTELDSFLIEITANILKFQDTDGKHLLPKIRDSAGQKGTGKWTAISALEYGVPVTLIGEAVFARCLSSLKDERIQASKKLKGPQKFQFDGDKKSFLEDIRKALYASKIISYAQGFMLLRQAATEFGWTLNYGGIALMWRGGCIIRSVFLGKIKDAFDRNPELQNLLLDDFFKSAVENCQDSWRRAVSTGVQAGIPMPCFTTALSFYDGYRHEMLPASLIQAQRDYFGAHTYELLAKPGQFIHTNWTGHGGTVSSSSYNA
Mitogen-activated protein kinase 7 (Homo sapiens), sequence (Q13164 whole entry, looked up, the tested form may be a part): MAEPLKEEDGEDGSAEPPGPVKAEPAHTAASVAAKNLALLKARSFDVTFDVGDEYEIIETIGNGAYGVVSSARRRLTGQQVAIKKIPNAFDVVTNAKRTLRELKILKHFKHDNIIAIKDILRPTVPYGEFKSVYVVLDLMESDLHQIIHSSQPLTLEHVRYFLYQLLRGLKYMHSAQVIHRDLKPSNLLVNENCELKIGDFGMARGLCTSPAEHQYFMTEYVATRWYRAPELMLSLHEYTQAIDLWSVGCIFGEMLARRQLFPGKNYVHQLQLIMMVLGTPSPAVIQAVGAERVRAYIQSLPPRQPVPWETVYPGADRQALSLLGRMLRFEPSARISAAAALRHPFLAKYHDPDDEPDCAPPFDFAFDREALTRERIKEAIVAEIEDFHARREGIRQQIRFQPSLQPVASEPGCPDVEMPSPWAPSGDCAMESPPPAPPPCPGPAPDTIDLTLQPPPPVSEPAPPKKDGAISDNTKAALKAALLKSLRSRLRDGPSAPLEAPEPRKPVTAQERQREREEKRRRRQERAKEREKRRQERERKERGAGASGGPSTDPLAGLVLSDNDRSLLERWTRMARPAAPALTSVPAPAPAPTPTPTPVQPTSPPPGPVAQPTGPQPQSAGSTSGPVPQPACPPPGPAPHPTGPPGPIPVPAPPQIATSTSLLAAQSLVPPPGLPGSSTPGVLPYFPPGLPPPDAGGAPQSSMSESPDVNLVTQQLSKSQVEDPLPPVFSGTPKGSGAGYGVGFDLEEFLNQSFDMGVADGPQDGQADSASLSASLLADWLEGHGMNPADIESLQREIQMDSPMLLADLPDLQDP
Calcium-activated potassium channel subunit alpha-1 (Homo sapiens) + Leucine-rich repeat-containing protein 26 (Homo sapiens), sequence (Q2I0M4 whole entry, looked up, one chain of several): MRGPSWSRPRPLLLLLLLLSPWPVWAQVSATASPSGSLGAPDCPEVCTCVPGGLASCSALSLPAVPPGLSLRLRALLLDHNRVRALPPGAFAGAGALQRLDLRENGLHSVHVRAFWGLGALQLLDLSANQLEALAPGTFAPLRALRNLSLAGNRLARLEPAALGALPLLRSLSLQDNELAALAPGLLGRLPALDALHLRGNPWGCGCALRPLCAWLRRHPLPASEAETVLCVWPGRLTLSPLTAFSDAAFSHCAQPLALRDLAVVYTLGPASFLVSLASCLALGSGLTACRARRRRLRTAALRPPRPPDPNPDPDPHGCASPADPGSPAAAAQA
NAD(+) hydrolase SARM1 (Homo sapiens), sequence (Q6SZW1 whole entry, looked up, the tested form may be a part): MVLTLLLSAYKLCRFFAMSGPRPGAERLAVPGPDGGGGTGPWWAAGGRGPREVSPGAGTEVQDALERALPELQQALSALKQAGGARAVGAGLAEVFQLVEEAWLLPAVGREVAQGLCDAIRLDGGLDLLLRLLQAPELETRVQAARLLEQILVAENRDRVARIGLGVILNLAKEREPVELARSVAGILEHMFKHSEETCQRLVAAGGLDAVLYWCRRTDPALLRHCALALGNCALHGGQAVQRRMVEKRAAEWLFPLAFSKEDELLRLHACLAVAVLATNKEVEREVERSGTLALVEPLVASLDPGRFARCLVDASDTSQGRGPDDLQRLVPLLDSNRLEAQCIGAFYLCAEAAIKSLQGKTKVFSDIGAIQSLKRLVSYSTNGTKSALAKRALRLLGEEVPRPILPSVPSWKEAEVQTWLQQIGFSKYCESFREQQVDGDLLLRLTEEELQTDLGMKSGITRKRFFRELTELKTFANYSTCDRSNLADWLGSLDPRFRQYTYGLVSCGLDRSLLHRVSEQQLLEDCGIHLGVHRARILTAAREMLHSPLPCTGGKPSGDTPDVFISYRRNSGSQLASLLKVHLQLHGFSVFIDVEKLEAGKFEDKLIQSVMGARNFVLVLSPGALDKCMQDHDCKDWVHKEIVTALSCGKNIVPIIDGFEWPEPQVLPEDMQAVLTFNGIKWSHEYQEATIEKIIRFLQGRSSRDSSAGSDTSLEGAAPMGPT

## OCCN1CCN(CCCN2c3ccccc3Sc3ccc(C(F)(F)F)cc32)CC1
[1]
  inhibition: -6.33% (inactive)
[2]
  inhibition: 5.91% (inactive)
[3]
  fluorescence ratio: 0.82 (inactive)
[4]; at 10 µM
  nuclear beta-catenin stimulation: 39.2% (inactive)
[4]; stimulation, at 2 µM
  nuclear beta-catenin stimulation: 6.3%
[5]
  insulin secretion stimulation: 8.85% (inactive)
[6]
  viability decrease: 118% (active)
[7]
  tube area decrease: 98.9% (active)
[8]
  GLP1 secretion stimulation: 15.4% (inactive)
[9]
  inhibition of viability: 124% (active)
[10]
  viability decrease (inhibition): 157% (active)
[11]
  viability decrease (inhibition): 101% (active)
[12]
  inhibition: 10.2% (inactive)
[13]
  red/green cell ratio (normalised): 1.23 (inactive)
[13]; [19]
  normalised cell number: 0.78
[13]; [20]
  normalised cell number: 0.95
[14]; [21]
  z-score: -1.28 (inactive) and 0.571 (inactive)
[14]; [22]
  z-score: -0.139 and 0.376
[15]
  remaining NAD: 10 nM (inactive)
[16]
  luciferase signal: 28 AU (inactive)
F380Y
  log fold change Tl+ flux: 0.235 (active)
F380Y/beta2Delta
  log fold change Tl+ flux: 0.167 (active)
[17]
  log fold change Tl+ flux: 0.0357 (inactive)

## CN1CCCC(n2nc(Cc3ccc(Cl)cc3)c3ccccc3c2=O)CC1 (stereo not drawn)
[1]
  inhibition: -6.73% (inactive)
[2]
  inhibition: 0.67% (inactive)
[3]
  fluorescence ratio: 0.97 (inactive)
[4]; at 10 µM
  nuclear beta-catenin stimulation: 1.5% (inactive)
[4]; stimulation, at 2 µM
  nuclear beta-catenin stimulation: 1.7%
[5]
  insulin secretion stimulation: 5.8% (inactive)
[6]
  viability decrease: -40.4% (inactive)
[7]
  tube area decrease: 21.5% (inactive)
[8]
  GLP1 secretion stimulation: 5.5% (inactive)
[9]
  inhibition of viability: 64.8% (active)
[10]
  viability decrease (inhibition): -0.2% (inactive)
[11]
  viability decrease (inhibition): 37.8% (inactive)
[12]
  inhibition: 6.29% (inactive)
[13]
  red/green cell ratio (normalised): 0.89 (inactive)
[13]; [19]
  normalised cell number: 1.16
[13]; [20]
  normalised cell number: 1.03
[18]; stronger effect = lower value, cell number ratio, induced over uninduced
  fold change: 0.849 (inactive) and 0.93 (inactive) and 0.906 (inactive)
[18]; measured here: relative caspase fold change +Dox/-Dox
  fold change: 1.32 and 0.694 and 6.18
[18]; measured here: total cells with miR-34 induction, stronger effect = lower value
  cell count: 5140 and 8770 and 9440
[18]; measured here: total cells without miR-34 induction
  cell count: 6060 and 9430 and 10400
[14]; [21]
  z-score: -0.451 (inactive) and -0.0693 (inactive)
[14]; [22]
  z-score: 0.19 and 0.396
[15]
  remaining NAD: 10 nM (inactive)
[16]
  luciferase signal: 88 AU (inactive)
F380Y
  log fold change Tl+ flux: 0.248 (active)
F380Y/beta2Delta
  log fold change Tl+ flux: 0.144 (active)
[17]
  log fold change Tl+ flux: 0.0633 (inactive)

## CN(C)CCCN1c2ccccc2Sc2ccc(Cl)cc21
[1]
  inhibition: -4.09% (inactive)
[2]
  inhibition: -1.24% (inactive)
[3]
  fluorescence ratio: 0.91 (inactive)
[4]; at 10 µM
  nuclear beta-catenin stimulation: 5.5% (inactive)
[4]; stimulation, at 2 µM
  nuclear beta-catenin stimulation: 0.9%
[5]
  insulin secretion stimulation: 8.9% (inactive)
[6]
  viability decrease: 82% (active)
[7]
  tube area decrease: 68.7% (active)
[8]
  GLP1 secretion stimulation: 15.5% (inactive)
[9]
  inhibition of viability: 96.1% (active)
[10]
  viability decrease (inhibition): 128% (active)
[11]
  viability decrease (inhibition): 93.1% (active)
[12]
  inhibition: 10.5% (inactive)
[13]
  red/green cell ratio (normalised): 1.34 (inactive)
[13]; [19]
  normalised cell number: 0.97
[13]; [20]
  normalised cell number: 1.3
[14]; [21]
  z-score: 2.27 (active) and 0.163 (inactive) and 0.651 (inactive)
[14]; [22]
  z-score: -0.778 and 0.446 and 0.902
[15]
  remaining NAD: 10 nM (inactive)
[16]
  luciferase signal: 68 AU (inactive)
F380Y
  log fold change Tl+ flux: 0.156 (active)
F380Y/beta2Delta
  log fold change Tl+ flux: 0.221 (active)
[17]
  log fold change Tl+ flux: 0.0114 (inactive)

— PubChem BioAssay
